# Laboratory results reported in PubChem BioAssay (NCI).
# Compounds without any hit were thinned out: in the full panel of roughly 83,000, 20% have a hit.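 Interpretation: 100, growth as untreated; towards 0, rising growth inhibition; 0, no net growth; 0 to -100, cell death. Compounds scoring below 10 were considered active.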 A number with no mark means an inactive call. Active and inactive are the calls of the source.
# What was measured:
# Assay in all cases: NCI-60 one-dose screen, 48 h (100 = growth as untreated, 0 = no growth, -100 = all killed)
# Conditions in all cases: 10 µM unless noted
# NCI-H23 lung = system: NCI-H23 lung
# NCI-H226 lung = system: NCI-H226 lung
# NCI-H322M lung = system: NCI-H322M lung
# HOP-62 NSCLC = system: HOP-62 NSCLC
# NCI-H460 lung = system: NCI-H460 lung
# HOP-92 NSCLC = system: HOP-92 NSCLC
# NCI-H522 lung = system: NCI-H522 lung
# A549/ATCC NSCLC = system: A549/ATCC NSCLC
# 786-0 renal = system: 786-0 renal
# COLO 205 colon = system: COLO 205 colon
SMILES,growth (NCI-H23 lung),growth (NCI-H226 lung),growth (NCI-H322M lung),growth (HOP-62 NSCLC),growth (NCI-H460 lung),growth (HOP-92 NSCLC),growth (NCI-H522 lung),growth (A549/ATCC NSCLC),growth (786-0 renal),growth (COLO 205 colon)
COc1ccc(/C(C)=C(\c2ccc(Cl)cc2)c2ccc(OCCCN(C)C)cc2)cc1,82.3%,103%,82.2%,101%,40.2%,62.5%,76.7%,47.2%,75.3%,15%
CN1CCN(Cc2ccc(NC(=O)c3cncc(C#Cc4c(N)ncc5ccccc45)c3)cc2C(F)(F)F)CC1,-59.1% (active),-11.8% (active),-37% (active),-83.7% (active),-71.5% (active),-59.2% (active),-83.9% (active),-87.7% (active),-80.8% (active),-90.4% (active)
Cc1ccc(C(F)(F)F)cc1N1CCN(C(=O)[C@H]2C[C@H]2c2ccc(C(F)(F)F)nc2)CC1,95.5%,84.3%,99.1%,97.7%,106%,60.5%,72%,81.5%,93%,91.6%
C#CCOc1cccc(-c2ncnc3cc(NC(=O)CCl)ccc23)c1,10.3%,-11% (active),71.8%,-46.2% (active),-18.7% (active),-67.1% (active),-77.1% (active),16.7%,-85.4% (active),-82.4% (active)
C=CCn1c(SCC(=O)Nc2ccc(C(=O)/C=C/c3ccc(Cl)cc3)cc2)nnc1-c1ccc(Cl)c(Cl)c1,85%,85.7%,83.4%,84.3%,90.2%,70.2%,66.5%,67.4%,82.9%,100%
C=CC(=O)NCc1cccc(Nc2ncc(Br)c(NCCCNC(=O)C3CCC3)n2)c1,-37% (active),-0.669% (active),-13.1% (active),-26.9% (active),-41.9% (active),-11.5% (active),-38.8% (active),-9.64% (active),-35.2% (active),-25.7% (active)
CCOC(=O)/C=C1\S/C(=N\Nc2cc(=O)[nH]c3ccc(OC)cc23)N(c2ccccc2)C1=O,94%,93.2%,101%,97.5%,110%,89.7%,83.3%,104%,94.4%,95.7%
N=C(N)c1ccc(-c2ccc(-c3ccccc3)s2)nc1,94.1%,92.8%,80.4%,88.8%,23.1%,70.2%,83.9%,83.8%,91.3%,-6.33% (active)
C#CCOc1ccc(C2=NN(CCCC)C3N=C(Cl)c4ncn(CCCC)c4N23)cc1OCC#C (stereo not given),86.9%,90.5%,88.8%,90.4%,88.6%,73.6%,74.7%,80.3%,102%,103%
O=C1NCCN1/N=C/c1c(Cl)n(Cc2ccc(Cl)cc2)c2ccccc12,98.2%,64.8%,110%,136%,41.4%,62.8%,93.9%,70%,96.5%,75.2%
O=S(=O)(c1ccc(NCSc2nc3ccccc3s2)cc1)c1ccc(NCSc2nc3ccccc3s2)cc1,102%,87.8%,103%,66.4%,104%,70.7%,69.7%,91.1%,99.6%,97.1%
O=C(Nc1cccc2c1C(=O)c1cccc(NC(=O)c3ccc(C(=O)Nc4cccc5c4C(=O)c4cccc(NC(=O)c6ccccc6)c4C5=O)cc3)c1C2=O)c1ccccc1,98%,74.1%,98.8%,103%,111%,58.4%,84.7%,99.6%,109%,111%
O=c1cc(-c2nccc3c2[nH]c2ccccc23)c2cc(Cl)ccc2o1,60.7%,49.5%,81.6%,32.7%,21.5%,26.1%,14.4%,42.3%,27.9%,68.7%
Nc1nc(Nc2ccc([N+](=O)[O-])cc2O)nc(C(Cl)(Cl)Cl)n1,80.1%,90.2%,96.9%,80%,90.2%,49.4%,10.9%,82.4%,97.1%,107%
CC(=O)c1ccc(Nc2nccc(-c3ccc(Cl)cc3)n2)cc1,84.2%,54%,100%,108%,85.5%,109%,90.8%,87%,101%,105%
C=C1C(=O)O[C@H]2[C@H]1CC/C(CNC(=O)/C=C/c1cc(OC)c(OC)c(OC)c1)=C\CC[C@@]1(C)O[C@@H]21,-31.3% (active),-61.8% (active),60%,26%,82.3%,-36% (active),-93.5% (active),40%,-68.5% (active),-86.5% (active)
O=c1[nH]c(CN2CCN(c3ccccc3)CC2)nc2c(Br)cc(Br)cc12,98.4%,93.4%,112%,101%,100%,131%,103%,101%,103%,104%
O=c1ccc2c(ccc3ncccc32)o1,106%,104%,101%,109%,113%,112%,96%,98.2%,110%,107%
c1ccc(-c2nc(N3CCNCC3)c3oc(-c4ccccc4)nc3n2)cc1,-66.8% (active),-41.6% (active),-95.1% (active),-67.9% (active),-81.1% (active),-53.1% (active),-28.3% (active),-44.8% (active),-74.1% (active),-39.7% (active)
Cc1ccc(C2(C)NC(=O)N(CC(=O)Nc3cccc(C)c3)C2=O)cc1 (stereo not given),96.5%,84.5%,102%,102%,97.8%,63.8%,77.2%,101%,104%,116%
COc1ccc2c(c1)c(-c1nc(-c3cn(C)c4ccncc34)cs1)cn2C,92.2%,113%,95.7%,94.7%,-64.5% (active),81.8%,87.3%,2.44% (active),84.8%,92.6%
C=CCNc1ccc2c3c(cccc13)C(=O)N(CC=C)C2=O,96%,93.7%,102%,108%,99.9%,49.6%,99.4%,103%,101%,110%
Cc1ccc2nc(/C=C/c3ccc(N(C)C)cc3)cc(C)c2c1,42.1%,64.8%,70.9%,32.4%,15.1%,25.7%,25.1%,52.3%,35.1%,23.5%
O=c1c2cccc3c(N4CCOCC4)ccc(c32)c2nc3ccccc3n12,76.9%,91%,89.1%,86.4%,88.4%,59.2%,80.5%,92.7%,97.5%,87.6%
O=C(COc1ccc(/C=C2\Oc3ccccc3C2=O)cc1)Nc1nccs1,87.6%,89.8%,89.3%,86.8%,107%,34.3%,-30.2% (active),97.5%,88.1%,107%
COC(=O)[C@H](C)NC(=O)c1ccc(NC(=O)c2[nH]c(C)c(Cl)c2Cl)c(OCCN)c1,106%,112%,101%,106%,105%,101%,107%,98.1%,98.6%,104%
